# Experimental data reported in PubChem BioAssay (Tox21).
# A number with no mark means an inactive call. A call without a number means that no potency is given here. Calls of active or inactive are those of the source. Unless noted, calls follow the shape of the dose curve; as a rule, active = well fitted curve in the direction sought with a large enough effect in the repeat runs; inconclusive = weak or mixed curves; inactive = no such curve, though single readings can be large; an effect the other way counts as inactive or inconclusive.
# Assays:
# [1] = qHTS assay to identify small molecule antagonists of the thyroid receptor (TR) signaling pathway (AID 743065); also: nearly all actives have a fitted effect of over 55% in size; also: potency is read from the fitted curve at half-maximal effect; as to activity, negative = inhibition: series mostly up to about 70 µM
# Summary of the method: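 Antagonism measured as loss of luciferase signal in GH3 cells stably carrying a TRE-luciferase reporter, co-treated with compound and T3 (1 nM final) for 23.5 h at 37 C. Viability was read in the same well by CellTiter-Fluor.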
# [2] = test system: thyroid hormone receptor (rat, GH3 cells); test: qHTS assay to identify small molecule agonists of the thyroid receptor (TR) signaling pathway (AID 743066; calls by dose curve)
# [3] = qHTS assay to identify small molecule antagonists of the estrogen receptor alpha (ER-alpha) signaling pathway - cell viability counter screen (AID 743074; calls by dose curve;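 also: HEK293 cells carrying ER-alpha-UAS-bla reporter stimulated with 17beta-estradiol; nearly all actives have a fitted effect of over 45% in size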)
# [4] = molecular target: Estrogen receptor (Homo sapiens) (UniProt P03372); test: qHTS assay to identify small molecule agonists of the estrogen receptor alpha (ER-alpha) signaling pathway (AID 743075; calls by dose curve;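 also: HEK293 GripTite cells with ER-alpha and UAS-driven beta-lactamase reporter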; also: potency is read from the fitted curve at half-maximal effect)
# [5] = molecular target: Estrogen receptor (Homo sapiens) (UniProt P03372); test: qHTS assay to identify small molecule agonists of the estrogen receptor alpha (ER-alpha) signaling pathway using the BG1 cell line (AID 743079); also: nearly all actives have a fitted effect of over 20% in size; also: potency is read from the fitted curve at half-maximal effect
# [6] = qHTS assay to identify small molecule antagonists of the estrogen receptor alpha (ER-alpha) signaling pathway using the BG1 cell line (AID 743080; calls by dose curve;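 also: BG1 cells stimulated with 17beta-estradiol alongside compound; series mostly up to about 70 µM; nearly all actives have a fitted effect of over 25% in size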)
# Summary of the method: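 BG1-Luc-4E2 cells (endogenous full-length ER-alpha, 4xERE luciferase) hormone-starved 5 days in charcoal-stripped FBS, plated 4,000/well for 24 h, then compound plus 17beta-estradiol for 21.5 h at 37 C; ONE-Glo luminescence read.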
# [7] = qHTS assay to identify small molecule antagonists of the estrogen receptor alpha (ER-alpha) signaling pathway using the BG1 cell line - cell viability counter screen (AID 743081);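 also: compound given together with 17beta-estradiol as the ER stimulus; series mostly up to about 70 µM; nearly all actives have a fitted effect of over 45% in size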
# Aromatase (Homo sapiens) = Aromatase (Homo sapiens) (UniProt P11511); test: qHTS assay to identify aromatase inhibitors (AID 743083); also: series mostly up to about 70 µM; nearly all actives have a fitted effect of over 55% in size
# [8] = qHTS assay to identify aromatase inhibitors - cell viability counter screen (AID 743084);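 also: cells stimulated with testosterone during compound exposure; nearly all actives have a fitted effect of over 55% in size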
# Chain of Aromatase (Homo sapiens) (P11511 whole entry, looked up): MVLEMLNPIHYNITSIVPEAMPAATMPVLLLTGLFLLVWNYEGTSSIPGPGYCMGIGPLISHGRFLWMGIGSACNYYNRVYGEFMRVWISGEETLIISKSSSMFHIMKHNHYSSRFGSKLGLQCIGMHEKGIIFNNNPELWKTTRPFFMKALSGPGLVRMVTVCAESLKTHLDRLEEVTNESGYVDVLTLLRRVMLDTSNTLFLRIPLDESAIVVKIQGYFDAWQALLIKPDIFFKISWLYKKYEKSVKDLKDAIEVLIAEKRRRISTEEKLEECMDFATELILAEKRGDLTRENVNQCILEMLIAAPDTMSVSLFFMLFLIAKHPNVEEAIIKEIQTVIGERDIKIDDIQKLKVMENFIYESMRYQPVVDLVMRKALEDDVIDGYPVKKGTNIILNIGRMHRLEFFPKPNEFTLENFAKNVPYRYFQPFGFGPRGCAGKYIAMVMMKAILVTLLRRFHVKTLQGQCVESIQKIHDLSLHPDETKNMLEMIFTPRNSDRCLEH
# Chain of Estrogen receptor (Homo sapiens) (P03372 whole entry, looked up): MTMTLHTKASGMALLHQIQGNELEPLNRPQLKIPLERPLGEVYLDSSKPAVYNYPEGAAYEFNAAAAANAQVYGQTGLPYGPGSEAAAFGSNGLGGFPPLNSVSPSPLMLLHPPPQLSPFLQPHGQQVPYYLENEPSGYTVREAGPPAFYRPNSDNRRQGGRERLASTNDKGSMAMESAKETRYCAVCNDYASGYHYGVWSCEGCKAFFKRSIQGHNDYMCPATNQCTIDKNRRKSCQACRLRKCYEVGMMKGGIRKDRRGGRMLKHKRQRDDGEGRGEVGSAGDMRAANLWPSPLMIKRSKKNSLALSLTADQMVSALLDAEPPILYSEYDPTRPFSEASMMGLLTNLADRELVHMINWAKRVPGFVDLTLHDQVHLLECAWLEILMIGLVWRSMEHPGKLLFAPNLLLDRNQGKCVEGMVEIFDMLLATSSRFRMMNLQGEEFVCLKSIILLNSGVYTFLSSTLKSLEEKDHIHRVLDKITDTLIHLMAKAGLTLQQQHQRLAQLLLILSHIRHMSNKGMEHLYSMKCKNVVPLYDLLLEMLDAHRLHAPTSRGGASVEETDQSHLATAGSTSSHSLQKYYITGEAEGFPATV
compound,measurement,setting,value
C/C=C/C(=O)CCCC,Potency,[1],inactive
same,Potency,[2],inactive
same,Potency,[3],inactive
same,Potency,[4],inactive
same,Potency,[5],inactive
same,Potency,[6],inactive
same,outcome,[7],inactive
same,Potency,Aromatase (Homo sapiens),inactive
same,outcome,[8],inactive
CCC(C)SSC(C)CC (stereo not given),Potency,[1],inactive
same,Potency,[2],inactive
same,Potency,[3],inactive
same,Potency,[4],inactive
same,Potency,[5],inactive
same,Potency,[6],inactive
same,outcome,[7],inactive
same,Potency,Aromatase (Homo sapiens),inactive
same,outcome,[8],inactive
C=CC(=O)OCCOCCOCC,Potency,[1],inactive
same,Potency,[2],inactive
same,Potency,[3],inactive
same,outcome,[7],inactive
same,Potency,Aromatase (Homo sapiens),inactive
O=S(=O)(O)c1cc(I)c(O)c2ncccc12,Potency,[1],inactive
same,Potency,[2],inactive
same,Potency,[3],inactive
same,outcome,[7],inactive
same,Potency,Aromatase (Homo sapiens),inactive
same,outcome,[8],inactive
CCCCCCCC(=O)N(C)C,Potency,[1],inactive
same,Potency,[2],inactive
same,Potency,[3],inactive
same,Potency,[4],inactive
same,Potency,[5],inactive
same,Potency,[6],inactive
same,outcome,[7],inactive
same,Potency,Aromatase (Homo sapiens),inactive
same,outcome,[8],inactive
COc1ccc2cc(CCC(C)=O)ccc2c1,Potency,[1],inactive
same,Potency,[2],inactive
same,Potency,[3],inactive
same,outcome,[7],inactive
same,Potency,Aromatase (Homo sapiens),inactive
same,outcome,[8],inactive
O=C(O)CCC(=O)Nc1ccc(S(=O)(=O)Nc2nccs2)cc1,Potency,[1],inactive
same,Potency,[2],inactive
same,Potency,[3],inactive
same,outcome,[7],inactive
same,Potency,Aromatase (Homo sapiens),inactive
same,outcome,[8],inactive
CC(C)C(C)C,Potency,[1],inactive
same,Potency,[2],inactive
same,Potency,[3],inactive
same,outcome,[7],inactive
same,Potency,Aromatase (Homo sapiens),inactive
same,outcome,[8],inactive
CNCCc1ccccn1,Potency,[1],inactive
same,Potency,[2],inactive
same,Potency,[3],inactive
same,outcome,[7],inactive
same,Potency,Aromatase (Homo sapiens),inactive
same,outcome,[8],inactive
O=C(c1ccccc1)c1cccc(O)c1,Potency,[1],inactive
same,Potency,[2],inactive
same,Potency,[3],inactive
same,Potency,[4],49.7 µM [inconclusive] (active)
same,Potency,[5],15.6 µM (active)
same,outcome,[7],inactive
same,Potency,Aromatase (Homo sapiens),inactive
same,outcome,[8],inactive
CC(C)(C)OC(=O)c1ccccc1C(=O)O,Potency,[1],inactive
same,Potency,[2],inactive
same,Potency,[3],inactive
same,Potency,[4],inactive
same,Potency,[5],inactive
same,Potency,[6],inactive
same,outcome,[7],inactive
same,Potency,Aromatase (Homo sapiens),inactive
same,outcome,[8],inactive
C=CC(C)(CCC=C(C)C)OC(=O)C(C)C (stereo not given),Potency,[1],inactive
same,Potency,[2],inactive
same,Potency,[3],inactive
same,Potency,[4],inactive
same,Potency,[5],inactive
same,Potency,[6],inactive
same,outcome,[7],inactive
same,Potency,Aromatase (Homo sapiens),inactive
same,outcome,[8],inactive
CC(C)(C)C(=O)NCCCC(=O)O,Potency,[1],inactive
same,Potency,[2],inactive
same,Potency,[3],inactive
same,Potency,[4],inactive
same,Potency,[5],inactive
same,Potency,[6],inactive
same,outcome,[7],inactive
same,Potency,Aromatase (Homo sapiens),inactive
same,outcome,[8],inactive
CC(=O)OC/C=C(/C)CCC=C(C)C,Potency,[1],inactive
same,Potency,[2],inactive
same,Potency,[3],inactive
same,Potency,[4],inactive
same,Potency,[5],inactive
same,Potency,[6],inactive
same,outcome,[7],inactive
same,Potency,Aromatase (Homo sapiens),inactive
same,outcome,[8],inactive
COC(=O)c1ccccc1Cl,Potency,[1],inactive
same,Potency,[2],inactive
same,Potency,[3],inactive
same,outcome,[7],inactive
same,Potency,Aromatase (Homo sapiens),inactive
same,outcome,[8],inactive
O=C(O)COc1ccc2ccccc2c1,Potency,[1],inactive
same,Potency,[2],inactive
same,Potency,[3],inactive
same,Potency,[4],inactive
same,Potency,[5],inactive
same,Potency,[6],inactive
same,outcome,[7],inactive
same,Potency,Aromatase (Homo sapiens),inactive
same,outcome,[8],inactive
CCN(CC)CC,Potency,[1],inactive
same,Potency,[2],inactive
same,Potency,[3],inactive
same,Potency,[4],inactive
same,Potency,[5],inactive
same,Potency,[6],inactive
same,outcome,[7],inactive
same,Potency,Aromatase (Homo sapiens),inactive
same,outcome,[8],inactive
CCCC(C)C(O)CC (stereo not given),Potency,[1],inactive
same,Potency,[2],inactive
same,Potency,[3],inactive
same,outcome,[7],inactive
same,Potency,Aromatase (Homo sapiens),inactive
same,outcome,[8],inactive
CC(C)OC(=O)C(C(=O)OC(C)C)=C1SC=CS1,Potency,[1],inactive
same,Potency,[2],inactive
same,Potency,[3],inactive
same,outcome,[7],inactive
same,Potency,Aromatase (Homo sapiens),inactive
same,outcome,[8],inactive
CC(C)(C)OC=O,Potency,[1],inactive
same,Potency,[2],inactive
same,Potency,[3],inactive
same,outcome,[7],inactive
same,Potency,Aromatase (Homo sapiens),inactive
same,outcome,[8],inactive
COc1cc(C(=O)NC2CCCNC2)cc(OC)c1OC (stereo not given),Potency,[1],inactive
same,Potency,[2],inactive
same,Potency,[3],inactive
same,Potency,Aromatase (Homo sapiens),inactive
same,outcome,[8],inactive
CCCCCC(CC)OC(=O)CCCOc1ccc(Cl)cc1Cl (stereo not given),Potency,[1],inactive
same,Potency,[2],inactive
same,Potency,[3],inactive
same,outcome,[7],inactive
same,Potency,Aromatase (Homo sapiens),inactive
same,outcome,[8],inactive
NC(=O)CC[C@@H](N)C(=O)O,Potency,[1],inactive
same,Potency,[2],inactive
same,Potency,[3],inactive
same,outcome,[7],inactive
same,Potency,Aromatase (Homo sapiens),inactive
same,outcome,[8],inactive
CC(=O)c1c(C)cc(C(C)(C)C)cc1C,Potency,[1],inactive
same,Potency,[2],inactive
same,Potency,[3],inactive
same,outcome,[7],inactive
same,Potency,Aromatase (Homo sapiens),inactive
same,outcome,[8],inactive
CCCCCCCCS(=O)(=O)O,Potency,[1],inactive
same,Potency,[2],inactive
same,Potency,[3],inactive
same,outcome,[7],inactive
same,Potency,Aromatase (Homo sapiens),inactive
same,outcome,[8],inactive
COc1cc(NS(=O)(=O)c2ccc(N)cc2)ncn1,Potency,[1],inactive
same,Potency,[2],inactive
same,Potency,[3],inactive
same,outcome,[7],inactive
same,Potency,Aromatase (Homo sapiens),inactive
same,outcome,[8],inactive
CC1(C)CC(N)CC(C)(C)N1,Potency,[1],inactive
same,Potency,[2],inactive
same,Potency,[3],inactive
same,outcome,[7],inactive
same,Potency,Aromatase (Homo sapiens),inactive
same,outcome,[8],inactive
O=C[C@@H](O)[C@H](O)[C@H](O)CO,Potency,[1],inactive
same,Potency,[2],inactive
same,Potency,[3],inactive
same,outcome,[7],inactive
same,Potency,Aromatase (Homo sapiens),inactive
same,outcome,[8],inactive
CCCCCCCCOCCC#N,Potency,[1],inactive
same,Potency,[2],inactive
same,Potency,[3],inactive
same,outcome,[7],inactive
same,outcome,[8],inactive
CCCCCCCCC1CO1 (stereo not given),Potency,[1],inactive
same,Potency,[2],inactive
same,Potency,[3],inactive
same,outcome,[7],inactive
same,Potency,Aromatase (Homo sapiens),inactive
same,outcome,[8],inactive
CC(C)(Sc1cc(C(C)(C)C)c(O)c(C(C)(C)C)c1)Sc1cc(C(C)(C)C)c(O)c(C(C)(C)C)c1,Potency,[1],inactive
same,Potency,[2],inactive
same,Potency,[3],inactive
same,outcome,[7],inactive
same,Potency,Aromatase (Homo sapiens),inactive
same,outcome,[8],inactive
C=CCON/C(CCC)=C1\C(=O)CC(C)(C)C(C(=O)OC)=C1O,Potency,[1],inactive
same,Potency,[2],inactive
same,Potency,[3],inactive
same,outcome,[7],inactive
same,Potency,Aromatase (Homo sapiens),inactive
same,outcome,[8],inactive
CC(C)OCCO,Potency,[1],inactive
same,Potency,[2],inactive
same,Potency,[3],inactive
same,outcome,[7],inactive
same,Potency,Aromatase (Homo sapiens),inactive
same,outcome,[8],inactive
CCCCCCC(=O)c1ccccc1,Potency,[1],inactive
same,Potency,[2],inactive
same,Potency,[3],inactive
same,outcome,[7],inactive
same,Potency,Aromatase (Homo sapiens),inactive
same,outcome,[8],inactive
c1cc2ccc3ccc4ccc5cccc6c(c1)c2c3c4c56,"activity, negative = inhibition",[1],1.62% [at 3.79 µM]
same,activation,[2],1% [at 3.63 µM]
same,"activity, negative = cytotoxicity",[3],7.3% [at 3.02 µM]
same,"activity change, negative = cytotoxicity",[7],17.4% [at 3.79 µM]
same,"activity, negative = inhibition",Aromatase (Homo sapiens),-7.29% [at 3.79 µM]
same,"activity change, negative = cytotoxicity",[8],7.94% [at 3.79 µM]
CCCCCCCCCCCCCCCC/C=C/C1CC(=O)OC1=O (stereo not given),Potency,[1],29.7 µM (active)
same,Potency,[2],inactive
same,Potency,[3],inactive
same,outcome,[7],inactive
same,Potency,Aromatase (Homo sapiens),inactive
same,outcome,[8],inactive
CCCCCC(=O)CC,Potency,[1],inactive
same,Potency,[2],inactive
same,Potency,[3],inactive
same,outcome,[7],inactive
same,Potency,Aromatase (Homo sapiens),inactive
same,outcome,[8],inactive
CCOCCOCCOC(C)=O,Potency,[1],inactive
same,Potency,[2],inactive
same,Potency,[3],inactive
same,outcome,[7],inactive
same,Potency,Aromatase (Homo sapiens),inactive
same,outcome,[8],inactive
CN(C)CCc1c[nH]c2ccc(C[C@H]3COC(=O)N3)cc12,Potency,[1],inactive
same,Potency,[2],inactive
same,Potency,[4],inactive
same,Potency,[5],inactive
same,Potency,[6],inactive
same,outcome,[7],inactive
same,Potency,Aromatase (Homo sapiens),inactive
CC[N+](C)(CC)CC,Potency,[1],inactive
same,Potency,[2],inactive
same,Potency,[3],inactive
same,outcome,[7],inactive
same,Potency,Aromatase (Homo sapiens),inactive
same,outcome,[8],inactive
C=C(C)C(=O)OCCCC,Potency,[1],inactive
same,Potency,[2],inactive
same,Potency,[3],inactive
same,outcome,[7],inactive
same,Potency,Aromatase (Homo sapiens),inactive
same,outcome,[8],inactive
NC[C@H]1O[C@H](O[C@H]2[C@H](O)[C@@H](O[C@H]3O[C@H](CO)[C@@H](O)[C@H](N)[C@H]3O)[C@H](N)C[C@@H]2N)[C@H](N)[C@@H](O)[C@@H]1O,Potency,[1],inactive
same,Potency,[2],inactive
same,Potency,[3],inactive
same,outcome,[7],inactive
same,Potency,Aromatase (Homo sapiens),inactive
same,outcome,[8],inactive
O=C(O)P(=O)(O)O,Potency,[1],inactive
same,Potency,[2],inactive
same,Potency,[3],inactive
same,outcome,[7],inactive
same,Potency,Aromatase (Homo sapiens),inactive
same,outcome,[8],inactive
